Measurements published in PubChem BioAssay AID1347047 (National Center for Advancing Translational Sciences (NCATS), 2019).
Hit rate of the full screen: of about 1,400 compounds, about 10 (0.7%) were called active. Another 2% or so got no clear call; they are omitted. What follows is part of a selection rich in actives, with near analogues and random picks from the rest. Values without a mark were called inactive. Calls come from the whole dose curve; as a rule, active = well fitted inhibition curve with a large enough effect; inconclusive = small, poorly fitted or top-dose-only effect; inactive = flat fitted curve, though single readings scatter.

These molecules were tested against Luciferin 4-monooxygenase (Photinus pyralis) (UniProt P08659) (assay: Natriuretic polypeptide receptor (hNpr1) antagonism - Confirmation firefly luciferase (FLuc) inhibition counterscreen). Conditions: purified FLuc enzyme, luminescence, Km substrate; series mostly up to 57.6 µM; activity change, negative = inhibition: at the top concentration.
Luciferin 4-monooxygenase (Photinus pyralis), sequence (P08659 whole entry, looked up): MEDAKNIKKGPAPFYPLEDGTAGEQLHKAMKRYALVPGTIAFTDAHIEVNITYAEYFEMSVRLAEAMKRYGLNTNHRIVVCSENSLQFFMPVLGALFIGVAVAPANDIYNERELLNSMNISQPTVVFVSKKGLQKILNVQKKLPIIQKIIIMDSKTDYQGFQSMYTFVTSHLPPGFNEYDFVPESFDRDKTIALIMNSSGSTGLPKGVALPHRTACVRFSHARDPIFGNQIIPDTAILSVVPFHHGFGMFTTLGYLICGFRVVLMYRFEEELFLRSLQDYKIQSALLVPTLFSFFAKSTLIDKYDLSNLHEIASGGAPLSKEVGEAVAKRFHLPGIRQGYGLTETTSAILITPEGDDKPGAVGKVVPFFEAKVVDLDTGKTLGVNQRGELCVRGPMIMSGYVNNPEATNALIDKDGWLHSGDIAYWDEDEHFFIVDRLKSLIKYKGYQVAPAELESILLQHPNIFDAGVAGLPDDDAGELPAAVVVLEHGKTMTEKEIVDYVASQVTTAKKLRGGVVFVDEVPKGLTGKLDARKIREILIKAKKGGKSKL
Text: Firefly (Photinus pyralis) luciferase (FLuc) is one of the more frequently used transcriptional reporter genes, and it has also been developed as a cellular sensor for cyclic nucleotides. (Fan F & Wood KV, 2007; Fan F et al., 2008) However, a significant number of compounds that populate chemical libraries have been identified as FLuc ligands which can be mistaken for modulators of the intended targeted pathways, receptors or enzymes. (Auld, DS et al. 2008; Thorne, N et al. 2012) Therefore, the FLuc enzyme assay conducted at sensitive Km level substrate conditions is used to counter-screen for potential FLuc ligands. Auld DS, Thorne N, Nguyen DT & Inglese J A specific mechanism for nonspecific activation in reporter-gene assays. ACS Chem Biol. 2008, 3: 463-470. DOI: 10.1021/cb8000793 Fan F, Binkowski BF, Butler BL, Stecha PF, Lewis MK, Wood KV. Novel genetically encoded biosensors using firefly luciferase. ACS Chem Biol. 2008, 3: 346-351. DOI: 10.1021/cb8000414 Fan F and Wood KV. Bioluminescent assays for high-throughput screening. Assay Drug Dev Technol. 2007, 5: 127-136. […] Chemistry & Biology, 2012, 19: 1060-1072. DOI.org/10.1016/j.chembiol.2012.07.015
PROTOCOL TABLE (as described by Inglese J, Shamu CE and Guy RK. 2007) SEQUENCE No. (e.g., 1, 2, 3, etc.); PARAMETER (e.g., Cells, Incubation, Reagent, etc.); VALUE and DESCRIPTION. FLUC KM ENZYME COUNTERSCREEN (Thorne, N.T. et al. 2012) 1. Reagent. Add 3 uL of D-luciferin substrate buffer per well into Greiner 1536-well white/solid bottom high base, medium bind plates. 2. Compounds. Library compounds and PTC124 control added at 23nL per well, transferred by Pin Tool. 3. Incubation. Incubate plates at room temperature for […], protect from light. 4. Reagent. Add 1uL of P. pyralis luciferase (FLuc) per well of Greiner 1536-well plates. 5. Incubation. Incubate plates at room temperature for 10 min., protect from light. 6. Detector. FLuc luminescence measured using CCD-based camera (Viewlux). NOTES (numbers refer to Sequence numbers above) 1. Substrate buffer: 10 uM D-luciferin final concentration in 50 mM Tris-Acetate, pH 7.6, 10 mM Mg-Acetate, 10 uM ATP, 0.01% Tween-20, and 0.05% BSA buffer added at 3uL/well to 13 x Greiner 1536-well white/solid bottom high base, medium bind plates. 2. PTC124 stock solution prepared (10 mM in DMSO; Auld D.S. et al. 2010). Working dilution for dispense = 10 mM stock dilution (57.5 uM final concentration; 16-pt 1:3 titration in duplicate = final concentration range of 57.5 uM - 4 pM). 23nL of library compounds, PTC124 control or DMSO vehicle control transferred to the 13 substrate-containing Greiner white/solid bottom high base, medium bind plates in 11 interplate 1:3 titrations (see Yasgar, A. et al. 2008) with Pintool. 3. Substrate incubated for 30-50 min. at ambient temperature protected from light with metal lid. 4. Enzyme solution: 10 nM P. pyralis luciferase (FLuc) final concentration in 50 mM Tris-Acetate, pH 7.6 added at 1uL to 13 x Greiner 1536-well white/solid bottom high base, medium bind plates. 5. Substrate and enzyme incubated with test library compounds and controls for 10 min. at ambient temperature protected from light with metal lid. 6. Read final Luminescence on the ViewLux. [Exposure = 30 s.; Gain = High; Speed = Slow; and Binning = 2X.] REFERENCES: Auld DS, Lovell S, Thorne N, Lea WA, Maloney DJ, Shen M, Rai G, Battaile KP, Thomas CJ, Simeonov A, Hanzlik RP and Inglese J. Molecular basis for the high-affinity binding and stabilization of firefly luciferase by PTC124. […] Chemistry & Biology, 2012, 19: 1060-1072. doi.org/10.1016/j.chembiol.2012.07.015 Yasgar A, Shinn P, Jadhav A, Auld DS, Michael S, Zheng W, Austin CP, Inglese J and Simeonov A, Compound Management for Quantitative High-Throughput Screening. J. Assoc. Lab. Auto., 2008, 13: 79-89. doi: 10.1016/j.jala.2007.12.004
Potency is the fitted concentration of half-maximal effect.
Throughout, for activity change, negative = inhibition: 0% is about no effect.

| SMILES | activity change, negative = inhibition | Potency |
| --- | --- | --- |
| Cc1ccc2nc(C3CCCN(Cc4ccc(C#N)cc4)C3)[nH]c(=O)c2c1 (stereo not drawn) | -0.515% |  |
| Cc1ccc(C(=O)N2CCN(c3cc(-c4ccc(Cl)cc4)[nH]n3)CC2)c(C)c1 | 6.33% |  |
| COc1ccc(-c2noc(CC3CCN(C(=O)CC4CCCCC4)CC3)n2)cc1 | -0.775% |  |
| COC(=O)C1=C(C)N=C2SC=C(CC(=O)NCCC(C)C)N2C1c1ccccc1Cl (stereo not drawn) | 0.647% |  |
| O=C(c1ccc(F)cc1F)N1CCN(c2cc(-c3ccc(Cl)cc3)[nH]n2)CC1 | 1.19% |  |
| Cc1ccc(C)c(C(=O)N2CCC3(CC2)N=C(c2ccc(Cl)cc2)NO3)c1 | -2.55% |  |
| CC(=O)N1CCC(NC[C@H]2O[C@H](Cc3cc(-c4cccc(O)c4)on3)CC[C@@H]2O)CC1 | -16.5% [at 86.2 µM] |  |
| CC1=NS(=O)(=O)N(C)C=C1C(=O)OCc1nc(-c2ccc(C)cc2)no1 | -14.4% |  |
| O=C(CCC1CCN(C(=O)c2ccccc2F)CC1)Nc1cccc(Cl)c1 | -0.361% |  |
| CC(C)c1cc(C(=O)N2CCC(n3cc(-c4ccccn4)nn3)CC2)n(C)n1 | -0.701% |  |
| O=C1Nc2ccccc2CN(Cc2ccccc2)C12CCNCC2 | 4.28% |  |
| COc1ccc(CN2C(=O)CO[C@H]3CN(Cc4ccc5c(c4)OCO5)C[C@H]32)cc1 | -0.695% [at 86.2 µM] |  |
| N#Cc1cccc(CN2CCC(C3=NC(O)c4cc(F)ccc4N3)CC2)c1 (stereo not drawn) | -0.458% |  |
| O=C(N1CCN(c2cc(-c3ccc(Cl)cc3)[nH]n2)CC1)C1(c2ccccc2)CC1 | -0.0118% |  |
| COc1ccccc1Nc1cnc2ccc(N(C)Cc3cccnc3)nn12 | 0.521% [at 86.2 µM] |  |
| COc1ccc(-c2noc(CC3CCN(C(=O)Cc4ccccc4)CC3)n2)cc1 | -0.401% |  |
| CC(C)c1noc(-c2cn(C3CCN(C(=O)c4ccc(N(C)C)cc4)C3)nn2)n1 (stereo not drawn) | -0.906% |  |
| COc1ccc(C2Cn3nnc(C(=O)N4CCN(C(=O)c5cccc(Cl)c5)CC4)c3CO2)cc1 (stereo not drawn) | 1.68% |  |
| Cc1cc(CNC(=O)c2ccc(-c3ccccc3Cl)o2)n(C)n1 | -6.14% |  |
| COc1cccc(CNC(=O)Cn2c(N(C)Cc3ccccc3)nc(C)cc2=O)c1OC | 0.184% |  |
| O=[S+]1([O-])NCC2(CCCN(Cc3ccc(C(F)(F)F)cc3)C2)Oc2ncccc21 (stereo not drawn) | -1.58% |  |
| Cc1noc(C)c1-c1cc(-c2ccccc2Oc2ccccc2)cn2cncc12 | 0.554% [at 86.2 µM] |  |
| O=C(c1ccccc1)N1CCNc2cnc(Nc3cccc(C(F)(F)F)c3)nc2C1 | -2.64% [at 86.2 µM] |  |
| Cc1nn2c(c1-c1ccnn1C(C)C)N(CC1CCOCC1)CCC2 | 1.23% [at 86.2 µM] |  |
| COc1ccc(OCC2(C)COc3ccc(C(=O)Nc4cccnc4)cc3N2)cc1 (stereo not drawn) | -15.3% [at 86.2 µM] |  |

| SMILES | activity change, negative = inhibition | Potency |
| --- | --- | --- |
| O=C(NCC1CC1)c1nc2c(o1)CCN(Cc1cccc(F)c1F)CC2 | -0.6% [at 86.2 µM] |  |
| COc1ccc(CC(=O)N2CCC(Cc3nc(-c4ccccc4)no3)CC2)cc1OC | 4.11% |  |
| Cc1cccc(-c2cccc(CN)c2)c1 | 2.71% [at 86.2 µM] |  |
| c1ccc(CO[C@@H]2CO[C@H]3[C@@H]2OC[C@@H]3n2nnnc2SCc2ccco2)cc1 | -4.3% [at 86.2 µM] |  |
| CC(C)c1nncn1C1CCN(S(=O)(=O)c2cccc(Br)c2)CC1 | -1.18% |  |
| Cc1cccc(C(=O)N2CCC(Oc3ccc(-c4noc(C(C)C)n4)cc3)C2)c1 (stereo not drawn) | -14.1% |  |
| O=c1[nH]c(C2CCCN(Cc3ccccn3)C2)nn1-c1ccc(Cl)cc1 (stereo not drawn) | 5.04% |  |
| O=C(c1ccc2cc[nH]c2c1)N1CCC2(CC1)N=C(c1ccc(Cl)cc1)NO2 | -17.6% |  |
| O=C(NCc1nnc2cc(-c3nc(C4CC4)no3)ccn12)c1ccc(F)cc1Cl | -1.04% |  |
| O=C1c2cnc(-c3ccc(Cl)cc3)nc2OCCN1Cc1ccccc1 |  | 2500 nM (active) |
| COC(=O)c1cccc(NC(=O)CCNc2c(C)nc3cnccn23)c1 | -21.9% |  |
| CN(C)CCNC(=O)C(C)(C)Oc1nn(Cc2cccc(Cl)c2)c2ccccc12 | 2.6% [at 86.2 µM] |  |
| COc1ccc(CCNC(=O)c2noc(-c3ccc(C)cc3)n2)cc1OC | -6.77% |  |
| CC1(C(=O)NCc2ccc3c(c2)OCO3)CCc2cnc(NCc3ccccc3)nc21 (stereo not drawn) | -0.097% [at 86.2 µM] |  |
| COc1cccc(C2Cn3nnc(-c4nc(-c5ccccc5)no4)c3CO2)c1 (stereo not drawn) | -7.75% |  |
| Cc1noc(C)c1-c1cnc2[nH]cc(CC(=O)N3CCOCC3)c2c1 | 1.18% [at 86.2 µM] |  |
| CN1CCN(C(=O)C(C)(C)Oc2nn(Cc3cccc(Cl)c3)c3ccccc23)CC1 | 0.269% [at 86.2 µM] |  |
| CCN(CCCNC(=O)c1nnn2cc(-c3ccccc3)[nH]c(=O)c12)c1ccccc1 | -2.16% |  |
| Cc1cccc(C(=O)N2CCC3(CC2)CC(N(Cc2ccc(F)cc2)C2CC2)CCO3)c1 (stereo not drawn) | 10.7% |  |
| CC1(CCCCc2ccccc2)COc2ccc(C(=O)N3CC[S+](=O)([O-])CC3)cc2N1 (stereo not drawn) | 0.713% |  |
| CN(Cc1csc(-c2ccccc2)n1)c1cc(C2CC(O)C2)nc(N)n1 (stereo not drawn) | -2.31% |  |
| O=C(c1ccc(F)cc1Cl)N1CCC(n2cc(-c3nc(-c4ccccc4)no3)nn2)C1 (stereo not drawn) | -8.65% |  |
| COc1ccc(C(=O)N2CCC(n3cc(-c4nc(C(C)C)no4)nn3)CC2)cc1F | 1.05% |  |
| Cc1nc(-c2ccncc2)ncc1C(C)Nc1ncnc(C)c1C (stereo not drawn) | -0.924% |  |
| COc1ccc(C2Cn3nnc(C(=O)N4CCN(C(=O)c5ccc(C)cc5C)CC4)c3CO2)cc1 (stereo not drawn) | 0.552% |  |

| SMILES | activity change, negative = inhibition | Potency |
| --- | --- | --- |
| Fc1ccc(CNC[C@H]2Cn3c(-c4ccc5c(c4)OCCO5)cnc3CO2)cc1 | -0.417% [at 86.2 µM] |  |
| COc1cccc(C2C(C(=O)Nc3ccccc3)=C(C)N=C3SC=C(CC(=O)NCC(C)C)N32)c1 (stereo not drawn) | -12.5% |  |
| Cc1ccc(OCc2nc(C3CCN(C(=O)CCc4nc5ccc(Cl)cc5[nH]4)CC3)no2)cc1 | -2.06% |  |
| OC1(Cc2cc(-c3ccccc3)no2)CCN(c2ncncn2)CC1 | 3.35% |  |
| COc1ccc(C(CC(=O)N(C)Cc2cc(C3CC3)n[nH]2)c2ccccc2)cc1 (stereo not drawn) | 5.77% |  |
| O=C(c1cccc(F)c1)N1CCOC[C@H](Oc2ccc(C(F)(F)F)cc2)C1 | 1.12% [at 86.2 µM] |  |
| CC1=NS(=O)(=O)N(C)C=C1C(=O)OCc1noc(-c2ccco2)n1 | 1.54% |  |
| O=C1NCN(Cc2ccc(Cl)cc2)C12CCN(Cc1ccccc1)CC2 | -0.162% [at 86.2 µM] |  |
| COc1cccc(-c2noc(CC3CCN(C(=O)c4ccc(F)cc4)CC3)n2)c1 | -3.83% |  |
| COc1ccc(S(=O)(=O)N2CCc3c(C(=O)NCCc4ccccn4)cccc32)cc1 | 0.595% |  |
| Cc1cccc(CN2CCc3nc(C(=O)Nc4ccc(Cl)cc4)oc3CC2)c1 | 1.12% [at 86.2 µM] |  |
| COc1ccc(-c2noc(CC3CCN(C(=O)Cc4ccc(C)cc4)CC3)n2)cc1 | -1.24% |  |
| Cc1nn2c(c1-c1ccccc1-c1ccccc1)N(CC1CC1)CCC2 | -14.2% [at 86.2 µM] |  |
| Cc1ccc2c(c1)nc1n2[C@@H](CNS(=O)(=O)c2ccccc2)COC1 | -0.128% [at 86.2 µM] |  |
| O=C(c1ccccc1)N1CCC(C(=O)N2CCC(Cc3nc(-c4ccc(F)cc4)no3)CC2)CC1 | -0.881% |  |
| Cc1c[nH]c(CN2CCCC(CCc3ccc(F)cc3F)C2)c(C)c1=O (stereo not drawn) | 1.09% |  |
| CCc1ccc(C(=O)N2CCN(c3cc(-c4ccc(F)cc4)[nH]n3)CC2)cc1 | 13.4% |  |
| C1CCC(COCCc2noc(C3CNC3)n2)C1 | -2.28% |  |
| COc1cccc(NC(=O)Cn2c(N(C)Cc3ccccc3)nc(C)cc2=O)c1 | 0.159% |  |
| O=C(c1cc(F)ccc1Cl)N1CCN(c2cc(-c3ccc(F)cc3)[nH]n2)CC1 | -1.63% |  |
| O=C(c1ccccn1)N1CC(Oc2ccc(-c3noc(C4CC4)n3)cc2)C1 | -4.39% |  |
| Cc1cc(N2CCCC(Cn3cc(Cc4ccccc4)nn3)C2)nc(N)n1 (stereo not drawn) | 4.71% |  |
| COc1ccc(-c2noc(CC3CCN(C(=O)Cc4ccc(OC)c(OC)c4)CC3)n2)cc1 | 0.775% |  |
